# For some assays here: Entries with a potency or affinity are not part of this list.
# Tests used:
# Parameters in all cases: scale not given: direction of the effect not stated beside the values
# [1] = molecular target: Protein translocase subunit SecA (Escherichia coli (strain K12)) (UniProt P10408); test: Assay to Identify E. coli SecA ATPase Inhibitors; assay type: functional; conditions: 30 µM
# [2] = molecular target: T1, Ubiquitin-activating enzyme e1, putative (Leishmania donovani (strain BPK282A1)) (UniProt E9BSI1); test: Leishmania donovani Ubiquitin Activating Enzyme (LdE1); assay type: functional; conditions: 30 µM
# T1 sequence (whole entry): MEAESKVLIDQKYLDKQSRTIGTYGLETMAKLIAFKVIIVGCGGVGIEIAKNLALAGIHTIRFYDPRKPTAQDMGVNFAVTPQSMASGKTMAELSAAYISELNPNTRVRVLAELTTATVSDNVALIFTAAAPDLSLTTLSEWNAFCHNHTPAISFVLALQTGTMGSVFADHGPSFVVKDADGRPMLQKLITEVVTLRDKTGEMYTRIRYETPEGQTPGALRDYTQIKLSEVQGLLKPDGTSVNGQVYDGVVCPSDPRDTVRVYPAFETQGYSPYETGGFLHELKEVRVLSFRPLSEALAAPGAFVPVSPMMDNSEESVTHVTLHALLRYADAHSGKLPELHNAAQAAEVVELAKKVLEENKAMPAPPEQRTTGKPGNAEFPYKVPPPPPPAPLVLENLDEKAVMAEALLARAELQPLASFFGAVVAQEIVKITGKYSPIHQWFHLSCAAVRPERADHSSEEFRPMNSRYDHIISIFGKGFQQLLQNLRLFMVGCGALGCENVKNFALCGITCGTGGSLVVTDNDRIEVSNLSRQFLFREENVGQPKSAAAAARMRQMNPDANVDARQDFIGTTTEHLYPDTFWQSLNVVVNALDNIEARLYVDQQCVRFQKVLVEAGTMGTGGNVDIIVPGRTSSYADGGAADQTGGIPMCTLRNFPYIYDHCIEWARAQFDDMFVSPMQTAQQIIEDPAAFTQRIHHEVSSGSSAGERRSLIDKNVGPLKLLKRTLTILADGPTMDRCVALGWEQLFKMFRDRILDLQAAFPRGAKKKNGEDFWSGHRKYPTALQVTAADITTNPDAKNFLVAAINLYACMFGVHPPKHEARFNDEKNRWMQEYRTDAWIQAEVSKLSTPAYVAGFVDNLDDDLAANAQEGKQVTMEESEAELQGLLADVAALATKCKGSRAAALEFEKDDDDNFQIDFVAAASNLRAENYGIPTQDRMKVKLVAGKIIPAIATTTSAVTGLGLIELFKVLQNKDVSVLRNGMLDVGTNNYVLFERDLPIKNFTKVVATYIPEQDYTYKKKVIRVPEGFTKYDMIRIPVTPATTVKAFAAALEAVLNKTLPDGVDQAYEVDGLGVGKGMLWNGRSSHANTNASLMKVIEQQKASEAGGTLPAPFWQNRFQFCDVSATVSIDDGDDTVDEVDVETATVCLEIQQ
# [3] = molecular target: AMP-activated protein kinase, AMPK (Homo sapiens) (UniProt P54646+O43741+P54619+Q9UGJ0+Q9Y478+Q13131+Q9UGI9); test: AMP-dependent Kinase enzyme assay. An in vitro enzyme assay that detects ADP turnover that is directly proportional to AMPK activity. This uses naive AMPK that is activated during the assay with MK-8722; assay type: functional; conditions: 30 µM
# [4] = molecular target: Sialic acid-binding Ig-like lectin 9 (Homo sapiens) (UniProt Q9Y336); test: Hs-Siglec9 ALPHAscreen SOP 20170721; conditions: 10 µM
# Sequence of Sialic acid-binding Ig-like lectin 9 (Homo sapiens) (Q9Y336 whole entry): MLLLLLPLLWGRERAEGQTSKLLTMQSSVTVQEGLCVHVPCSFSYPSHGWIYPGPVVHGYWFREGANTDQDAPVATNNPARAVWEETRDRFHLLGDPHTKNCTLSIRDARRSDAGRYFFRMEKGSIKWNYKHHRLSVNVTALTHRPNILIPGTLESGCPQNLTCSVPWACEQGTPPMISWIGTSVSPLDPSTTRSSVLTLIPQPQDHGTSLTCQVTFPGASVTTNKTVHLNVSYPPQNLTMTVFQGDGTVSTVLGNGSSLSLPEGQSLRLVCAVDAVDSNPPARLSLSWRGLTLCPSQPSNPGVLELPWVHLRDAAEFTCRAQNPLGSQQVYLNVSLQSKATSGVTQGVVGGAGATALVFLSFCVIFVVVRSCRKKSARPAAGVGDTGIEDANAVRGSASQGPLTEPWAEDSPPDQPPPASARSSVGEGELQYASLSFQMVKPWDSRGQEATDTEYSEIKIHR
# Trypanosoma cruzi = test: Trypanosoma cruzi phosphomannomutase and mannose-1-phosphate guanylyltransferase assay; assay type: functional; conditions: 10 µM
# [5] = molecular target: T2, Arginase-2, mitochondrial (Homo sapiens) (UniProt P78540); test: in vitro enzyme assay to detect the production of urea directly proportional to the activity of Arginase II; assay type: functional; conditions: 33.3 µM; also: in the data most compounds retested in dose-response had high values
# T2 sequence (whole entry): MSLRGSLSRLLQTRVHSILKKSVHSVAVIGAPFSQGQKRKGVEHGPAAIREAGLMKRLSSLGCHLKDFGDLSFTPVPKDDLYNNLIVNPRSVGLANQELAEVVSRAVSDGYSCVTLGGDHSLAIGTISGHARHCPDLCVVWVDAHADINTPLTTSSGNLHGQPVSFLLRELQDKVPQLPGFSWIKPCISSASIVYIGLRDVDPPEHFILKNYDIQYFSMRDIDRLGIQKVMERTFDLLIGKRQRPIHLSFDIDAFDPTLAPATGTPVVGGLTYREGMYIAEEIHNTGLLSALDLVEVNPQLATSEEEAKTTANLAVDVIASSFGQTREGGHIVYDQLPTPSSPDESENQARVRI
# [6] = molecular target: T3, Proteasome subunit beta (Trypanosoma cruzi) (UniProt O96673); test: Trypanosoma cruzi proteasome chymotrypsin-like activity (TcProtChymo) assay.; also: in the data most compounds retested in dose-response had high values; assay type: functional; conditions: 9.37 µM
# T3 sequence (whole entry): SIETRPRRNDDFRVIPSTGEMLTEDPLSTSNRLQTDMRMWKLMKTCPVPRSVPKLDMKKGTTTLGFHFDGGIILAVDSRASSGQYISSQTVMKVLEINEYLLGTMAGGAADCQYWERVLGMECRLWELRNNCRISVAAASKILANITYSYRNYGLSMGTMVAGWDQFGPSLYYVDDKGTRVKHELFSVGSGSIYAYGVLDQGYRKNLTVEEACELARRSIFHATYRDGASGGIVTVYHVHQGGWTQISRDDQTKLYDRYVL
# Homo sapiens = organism: Homo sapiens; test: To identify inhibition of the IFN signalling (Jak-Stat) pathway via expression of an eGFP reporter gene under the control of an IFN-stimulated response element (ISRE) containing MxA promoter.; assay type: functional; conditions: 30 µM
# [7] = molecular target: T4, Tyrosyl-tRNA synthetase, putative (Trypanosoma cruzi (strain CL Brener)) (UniProt Q4DSP6); test: Trypanosoma cruzi tyrosyl tRNA synthetase (TcYRS) _High Tyrosine SOP; assay type: functional; conditions: 30 µM; also: in the data most compounds retested in dose-response had high values
# T4 sequence (whole entry): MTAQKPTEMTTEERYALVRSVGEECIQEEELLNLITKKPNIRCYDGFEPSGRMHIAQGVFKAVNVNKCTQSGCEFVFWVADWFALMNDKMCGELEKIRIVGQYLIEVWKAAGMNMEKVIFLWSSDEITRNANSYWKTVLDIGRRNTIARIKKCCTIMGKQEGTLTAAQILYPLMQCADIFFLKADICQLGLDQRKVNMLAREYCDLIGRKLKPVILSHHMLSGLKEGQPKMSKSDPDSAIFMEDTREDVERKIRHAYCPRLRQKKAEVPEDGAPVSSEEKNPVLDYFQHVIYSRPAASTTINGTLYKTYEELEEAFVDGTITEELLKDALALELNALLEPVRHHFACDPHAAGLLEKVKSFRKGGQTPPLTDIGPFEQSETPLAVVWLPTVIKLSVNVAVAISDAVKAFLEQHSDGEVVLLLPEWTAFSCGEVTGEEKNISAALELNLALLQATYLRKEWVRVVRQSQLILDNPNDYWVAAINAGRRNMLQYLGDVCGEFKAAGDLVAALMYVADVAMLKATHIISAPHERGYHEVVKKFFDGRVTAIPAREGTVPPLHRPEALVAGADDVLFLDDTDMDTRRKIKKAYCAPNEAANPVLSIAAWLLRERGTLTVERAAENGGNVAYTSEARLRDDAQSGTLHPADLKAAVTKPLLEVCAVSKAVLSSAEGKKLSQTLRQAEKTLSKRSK
# [8] = molecular target: T4, Tyrosyl-tRNA synthetase, putative (Trypanosoma cruzi (strain CL Brener)); test: Trypanosoma cruzi tyrosyl tRNA synthetase (TcYRS) SOP; assay type: functional; conditions: 30 µM
# [9] = molecular target: Chromo domain-containing protein 1 (Saccharomyces cerevisiae (strain ATCC 204508 / S288c) (Baker's yeast)) (UniProt P32657); test: ScCHD-1 Enzyme Inhibition Assay; assay type: functional; conditions: 30 µM; also: in the data most compounds retested in dose-response had high values
# Sequence of Chromo domain-containing protein 1 (Saccharomyces cerevisiae (strain ATCC 204508 / S288c) (Baker's yeast)) (P32657 whole entry, the tested form may be a part): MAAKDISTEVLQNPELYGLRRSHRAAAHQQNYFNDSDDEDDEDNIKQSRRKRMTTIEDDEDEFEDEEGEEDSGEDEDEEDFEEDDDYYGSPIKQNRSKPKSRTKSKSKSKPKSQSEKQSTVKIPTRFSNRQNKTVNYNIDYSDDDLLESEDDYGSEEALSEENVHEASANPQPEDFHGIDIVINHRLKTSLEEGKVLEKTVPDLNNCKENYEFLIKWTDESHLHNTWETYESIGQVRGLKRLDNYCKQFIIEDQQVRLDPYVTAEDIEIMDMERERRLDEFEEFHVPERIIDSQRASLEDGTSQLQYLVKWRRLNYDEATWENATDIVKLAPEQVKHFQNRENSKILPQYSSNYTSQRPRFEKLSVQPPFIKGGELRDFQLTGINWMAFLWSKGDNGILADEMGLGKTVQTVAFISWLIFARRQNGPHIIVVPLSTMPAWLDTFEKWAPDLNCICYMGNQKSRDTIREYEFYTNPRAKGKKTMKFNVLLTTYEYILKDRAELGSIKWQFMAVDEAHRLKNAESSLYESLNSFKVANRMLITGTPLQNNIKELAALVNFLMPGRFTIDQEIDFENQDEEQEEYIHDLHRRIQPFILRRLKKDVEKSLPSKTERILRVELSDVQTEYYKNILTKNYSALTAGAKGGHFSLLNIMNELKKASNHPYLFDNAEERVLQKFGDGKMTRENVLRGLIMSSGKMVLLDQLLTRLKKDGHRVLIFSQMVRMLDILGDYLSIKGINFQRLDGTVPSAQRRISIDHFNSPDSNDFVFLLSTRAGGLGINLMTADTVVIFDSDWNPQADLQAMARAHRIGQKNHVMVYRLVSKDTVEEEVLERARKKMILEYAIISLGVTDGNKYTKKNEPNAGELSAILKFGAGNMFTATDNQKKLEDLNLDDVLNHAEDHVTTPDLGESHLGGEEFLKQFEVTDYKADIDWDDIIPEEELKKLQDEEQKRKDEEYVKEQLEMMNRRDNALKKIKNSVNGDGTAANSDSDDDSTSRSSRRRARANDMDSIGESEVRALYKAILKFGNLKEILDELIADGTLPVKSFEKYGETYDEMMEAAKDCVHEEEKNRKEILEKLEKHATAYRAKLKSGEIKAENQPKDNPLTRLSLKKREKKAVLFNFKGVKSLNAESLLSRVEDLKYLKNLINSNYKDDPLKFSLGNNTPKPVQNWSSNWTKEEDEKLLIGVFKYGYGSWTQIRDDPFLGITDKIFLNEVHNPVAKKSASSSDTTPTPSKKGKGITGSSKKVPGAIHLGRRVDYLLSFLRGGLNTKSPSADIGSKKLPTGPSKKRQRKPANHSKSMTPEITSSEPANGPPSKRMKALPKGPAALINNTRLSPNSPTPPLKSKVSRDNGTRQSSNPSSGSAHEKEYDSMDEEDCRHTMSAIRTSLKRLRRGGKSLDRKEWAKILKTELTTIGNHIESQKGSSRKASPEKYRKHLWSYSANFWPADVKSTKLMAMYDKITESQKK
# Sequence of Protein translocase subunit SecA (Escherichia coli (strain K12)) (P10408 whole entry): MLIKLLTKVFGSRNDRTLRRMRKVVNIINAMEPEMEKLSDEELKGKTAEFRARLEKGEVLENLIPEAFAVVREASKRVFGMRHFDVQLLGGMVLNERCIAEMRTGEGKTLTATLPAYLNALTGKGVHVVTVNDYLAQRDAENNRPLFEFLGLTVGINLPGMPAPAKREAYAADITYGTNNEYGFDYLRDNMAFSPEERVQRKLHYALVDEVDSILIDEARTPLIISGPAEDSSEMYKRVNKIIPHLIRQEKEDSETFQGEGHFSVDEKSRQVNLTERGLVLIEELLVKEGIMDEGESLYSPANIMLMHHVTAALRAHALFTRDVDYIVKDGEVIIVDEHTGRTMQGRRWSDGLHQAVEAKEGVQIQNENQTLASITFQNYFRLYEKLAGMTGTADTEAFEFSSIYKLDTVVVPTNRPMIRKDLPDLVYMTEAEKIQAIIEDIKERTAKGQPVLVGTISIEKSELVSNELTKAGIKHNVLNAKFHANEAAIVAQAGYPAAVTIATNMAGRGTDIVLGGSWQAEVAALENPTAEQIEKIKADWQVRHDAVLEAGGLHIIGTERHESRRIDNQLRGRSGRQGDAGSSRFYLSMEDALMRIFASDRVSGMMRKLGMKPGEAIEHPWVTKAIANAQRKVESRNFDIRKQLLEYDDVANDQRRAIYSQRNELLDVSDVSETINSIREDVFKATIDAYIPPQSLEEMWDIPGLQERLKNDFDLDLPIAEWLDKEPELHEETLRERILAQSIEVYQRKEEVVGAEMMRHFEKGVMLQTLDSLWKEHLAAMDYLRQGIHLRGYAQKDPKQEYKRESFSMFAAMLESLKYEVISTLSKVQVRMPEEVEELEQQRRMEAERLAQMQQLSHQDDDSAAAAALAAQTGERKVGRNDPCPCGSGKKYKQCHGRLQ
Structure (SMILES),Percent Effect [1],Percent Effect [2],Percent Effect [3],Percent Effect [4],Percent Effect (Trypanosoma cruzi),Percent Effect [5],Percent Effect [6],Percent Effect (Homo sapiens),Percent Effect [7],Percent Effect [8],Percent Effect [9]
O=C(c1cccc(Cl)c1)N1CC[C@H]2[C@H]1CCN2CC1CCOCC1,-2.38%,0%,10.3%,0.0847%,0.197%,1.17%,9.78%,-5.51%,4.25%,3.85%,-5.25%
CC(Cn1ccnc1)NC(=O)C1(c2ccc3c(c2)OCCO3)CCCC1 (configuration not stated),-1.6%,20.2%,-9.88%,-5.21%,1.79%,-2.66%,15.2%,10.3%,6.4%,24.1%,-7.42%
CCN1CC2(CC1=O)CN(C(=O)c1ccco1)CCN(C(=O)N(C)C)C2 (configuration not stated),-0.623%,5.48%,-1.36%,5.48%,-2.18%,-8.78%,12.6%,6.21%,6.25%,1.24%,-1.51%
CCS(=O)(=O)c1ccccc1N1CCC(NC(=O)NC2CCCC2)CC1,-5.55%,10.8%,5.69%,8.77%,0.279%,-3.14%,-1.62%,16%,6.93%,13.4%,-1.94%
COc1cccn(CC(=O)N(C)CCOc2cc(C)cc(C)c2)c1=O,-5.42%,8.22%,-63.8%,11.9%,2.98%,-12.8%,15.2%,-0.398%,-2.08%,3.7%,-0.823%
O=C(NCCN1CCOCC1)NCc1ncc(-c2ccccc2)o1,-2.93%,2.67%,-6.01%,8.92%,7.3%,0%,16.6%,19.1%,7.1%,13.6%,-0.412%
O=C(NCCc1nnc2n1CCC2)NC1(c2cccc(F)c2)CC1,-3.06%,15.8%,4.44%,-2.57%,-3.6%,-3.55%,14.1%,11%,0%,10.4%,-3.66%
O=C(c1cccs1)N1CCC(O)(CN2CCc3ccccc3C2)C1 (configuration not stated),-1.45%,4.05%,0.49%,2.19%,-4.74%,5.34%,11.7%,7.61%,2.15%,3.9%,-12.6%
CSc1ncccc1C(=O)NCc1ccc(CS(=O)(=O)NC(C)C)cc1,-2.86%,13.9%,2.75%,-0.901%,-1.74%,3.23%,15.4%,21.4%,2.08%,2.53%,-26.4%
CC(=O)c1c(F)cccc1N1CCC(Cc2cccnc2)CC1,-2.45%,8.22%,-4.3%,3.69%,6.15%,2.4%,-1.46%,57.7%,7.29%,13.6%,-9.38%
O=C(CCOc1cccc(F)c1)N1CCCC(n2cncn2)C1 (configuration not stated),-2.79%,1.27%,7.42%,3.23%,-1.95%,4.95%,6%,2.52%,2.08%,7.59%,-10.2%
CN(Cc1cccs1)C(=O)CS(=O)(=O)Cc1ccc(Cl)c(Cl)c1,-3.83%,2.6%,4.47%,-21.6%,5.39%,-2.74%,16.7%,6.68%,-11.4%,-2.35%,-21.7%
Cc1nccn1CCC1CCCCN1C(=O)c1ccc2[nH]nnc2c1 (configuration not stated),-2.88%,10.7%,-0.957%,10%,2.63%,16.7%,9.59%,7.47%,3.83%,6.17%,-6.44%
Cc1cnn(CC2CN(Cc3nnc(C4CC4)o3)CCO2)c1 (configuration not stated),-7.99%,5.41%,87.3%,7.35%,-4.18%,-4.99%,-1.26%,8.17%,1.98%,3.66%,7.2%
CCN(CC1CN(CCc2ccccn2)CCO1)c1cccnn1 (configuration not stated),-2.15%,0%,-5.23%,-0.0186%,4.77%,3.12%,14.7%,-14.7%,0.546%,1.24%,2.6%
Cn1c2c(ccc1=O)CC(NS(C)(=O)=O)CC2 (configuration not stated),-7.68%,5.33%,5.05%,-7.17%,-1.97%,-0.233%,-1.15%,20.7%,2.13%,-3.85%,-1.57%
O=C(CCc1cccnc1)N(Cc1ccsc1)CC1CCCO1 (configuration not stated),-1.63%,-2.7%,-0.366%,-2.41%,1.93%,1.91%,10.3%,-6.2%,1.59%,7.32%,-3.52%
COCCN1CCN(C(C)C(=O)Nc2ccnn2C(C)C)CC1 (configuration not stated),-4.97%,2.7%,2.76%,0.97%,-1.95%,0.417%,7.35%,-1.59%,4.95%,1.22%,-1.09%
COc1cc(CCC(C)O)c(OC)c2c1OCO2 (configuration not stated),-5.08%,-1.33%,-4.24%,-3.72%,-4.13%,-6.51%,11.5%,-0.862%,-1.06%,0%,-6.82%
CCc1nnc(Nc2cccc(C3CCN(CCO)CC3)n2)s1,-7.83%,12.2%,0.559%,1.33%,1.58%,-2.55%,14%,24%,2.15%,11.7%,-26.9%
CC(=O)c1cc(CC(=O)NCc2ccc(CN(C)C)cc2)cs1,-2.94%,8.11%,-1.37%,9.94%,6.37%,0.476%,-1.21%,1.37%,2.65%,4.88%,-2.09%
CCc1noc(C(C)N2CCN(Cc3ncc(C(C)(C)C)o3)CC2)n1 (configuration not stated),1.4%,28.9%,-4.2%,-2.15%,-3.38%,0.383%,15%,26%,3.43%,9.76%,-10.7%
